# Results taken from ChEMBL document CHEMBL4513149, “CO-ADD screening of MMV (CH) - MMV compounds” (2021).
# Potency and affinity values are given separately.
# Key:
# Klebsiella pneumoniae = conditions: Concentration 20 uM; ASSAY_TEST Inhibition of Bacterial Growth; detection method Absorption (OD600); MEDIA CAMHB; plate type 384well; NBS; CORNING #3640; time 18 hr
# Candida albicans = conditions: 20 µM
# Cryptococcus neoformans = conditions: Concentration 20 uM; ASSAY_TEST Inhibition of Fungal Growth; detection method Resazurin; Absorption (OD600-OD570); plate type 384well; NBS; CORNING #3640
Compound,Inhibition (Klebsiella pneumoniae) [%],Inhibition (Candida albicans) [%],Inhibition (Cryptococcus neoformans) [%]
Cc1noc(C)c1C(=O)N1CCCC(c2[nH]c3c(C)cccc3c2-c2ccncc2)C1 (stereo not drawn),18.77,4.29,-7.96
CN1CCC(NCc2cccc(-c3ccc(S(=O)(=O)NCc4ccccc4)cc3)c2)CC1,9.08,3.63,-7.83
COc1cccc(OCC(=O)c2ccc(Br)cc2)c1,-4.37,4.44,-12.88
Cc1cc(C)c2cc(C(=O)NC3CCCCCCC3)[nH]c2c1,18.42,3.94,-6.05
Cc1ccc2[nH]c3c(NCCN(C)C)ncnc3c2c1,16.4,2.94,-5.96
CN1CCCN(C(c2ccccc2)c2ccc(Cl)cc2)CC1 (stereo not drawn) [HOMOCHLORCYCLIZINE],10.44,2.84,-6.27
Cc1c[nH]c(CCNC(=O)c2cc(-c3ccc(Cl)cc3)cs2)n1,19.09,2.87,-12.96
Nc1ncc(-c2ccc(C(F)(F)F)nc2)cc1-c1ccc(C(F)(F)F)nc1,-7.95,5.26,-5.78
O=C(c1[nH]nc2c1CCCC2)N1CCN(Cc2ccc3c(c2)OCO3)CC1,7.71,2.93,-11.77
CC(C)(CN)c1nc(-c2ccc(Cl)c(O)c2)c(-c2ccnc(N)n2)[nH]1.O=C(O)C(F)(F)F.O=C(O)C(F)(F)F,15.34,2.09,-6.49
Cc1cc2nc(NC(=O)C(C)(C)C)nc(Cl)c2n1Cc1ccc(Cl)cc1,1.22,3.57,-0.22
